Screening results from PubChem.
Pol beta inh = inhibitors of human DNA polymerase beta; Pol beta primer extension/strand displacement, fluorescence kinetic; 340,000 compounds, 1.3% hits; Potency, µM (top dose mostly 114 µM), inactives show at the top dose activity change, negative = inhibition, hits mostly inhibitors; also: % is scaled to controls: 0 for no effect and ±100 for the full control effect
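Preincubation: enzyme (10 nM) with compound, 15 min, RT. Reaction: substrate added to 50 nM final. Reads: 0 and 10 min. Analysis: normalized, Hill fit.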
APEX1 inh = blocks human APE1 abasic DNA cleavage; P27695; recombinant APE1, TAMRA/BHQ-2 abasic DNA cleavage fluorescence; Potency, µM (series often up to 65.8 µM), for the others: at the top dose activity change, negative = inhibition, usual class: inhibitors; 350,000 compounds, 0.35% hits; AID 2517;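 also: plate controls were vehicle for no effect and reference inhibitor for full effect; nearly all actives have a fitted effect of over 55% in size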
Target sequence (P27695 whole entry, looked up): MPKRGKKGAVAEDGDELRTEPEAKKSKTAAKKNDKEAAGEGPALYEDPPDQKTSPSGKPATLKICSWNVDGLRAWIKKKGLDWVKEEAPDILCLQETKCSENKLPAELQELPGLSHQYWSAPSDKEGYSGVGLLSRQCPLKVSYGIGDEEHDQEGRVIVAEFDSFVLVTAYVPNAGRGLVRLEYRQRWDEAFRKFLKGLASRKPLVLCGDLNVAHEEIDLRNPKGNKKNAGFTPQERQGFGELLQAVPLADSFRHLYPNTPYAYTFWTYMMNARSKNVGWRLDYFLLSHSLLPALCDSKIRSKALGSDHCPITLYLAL
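Measures dequenching upon AP-site incision of a 5'-TAMRA/3'-BHQ-2 THF-containing duplex, 50 nM; human APE1 0.75 nM after 15 min room-temperature exposure to compound; kinetic three-point read at one-minute spacing.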
L3MBTL1 inh-1 = inhibitors of human L3MBTL1; Potency, µM (series often up to 57.1 µM), for the others: at the highest dose activity, negative = inhibition, hits mostly inhibitors; 230,000 compounds, 0.66% hits; AlphaScreen L3MBTL1–H3K9me1 peptide binding; AID 485360; also: % is scaled to controls: 0 for no effect and ±100 for the full control effect; nearly all actives have a fitted effect of over 60% in size
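L3MBTL1 50 nM + b-AHA-H3(1-15)K9me1 75 nM, 30 min RT; compound added, 30 min RT; streptavidin donor/Ni-chelate acceptor beads 10 ug/mL each final, 30 min RT dark; AlphaScreen read.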
Pol kappa inh-1 = inhibitors of human DNA polymerase kappa; Q9UBT6; purified Pol kappa, fluorescent DNA synthesis assay, 10 min; Potency, µM (series often up to 107 µM), inactives show at the top dose activity, negative = inhibition, hits mostly inhibitors; 400,000 compounds, 0.53% hits; AID 588579; also: % is scaled to controls: 0 for no effect and ±100 for the full control effect
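First, compounds were pin-transferred onto 10 nM Pol kappa. After 15 min at room temperature, substrate was added to 50 nM final. Fluorescence was then measured kinetically at 0 and 10 min.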
Pol eta inh-1 = inhibitors of human DNA polymerase eta; Q9Y253; recombinant Pol eta, fluorescent DNA replication assay; Potency, µM (highest dose often 114 µM), for the others: at the top dose activity change, negative = inhibition, actives largely listed as inhibitors; 390,000 compounds, 1.2% hits; also: % is scaled to controls: 0 for no effect and ±100 for the full control effect
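Pol eta at 10 nM preincubated with compounds 15 min at room temperature; reaction started with fluorescent substrate (50 nM final) and read kinetically at 0 and 10 min.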
Pol iota inh = DNA polymerase iota (human) inhibition | Q9UNA4 | Pol iota fluorescent replication assay, 10 min | Potency, µM (series often up to 115 µM), for inactives: at the top dose activity, negative = inhibition, hits mostly inhibitors | 390,000 compounds, 1% hits
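Pol iota at 10 nM preincubated 15 min with compounds at room temperature; reaction started with fluorescent substrate, 50 nM final. Fluorescence read kinetically at 0 and 10 min; buffer-only wells as negative control.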
L3MBTL1 inh-2 = validation of human L3MBTL1 methyl-lysine binding inhibitors; 500 compounds, 91% hits; Potency, µM, hits mostly inhibitors; L3MBTL1 methyl-lysine binding inhibition, biochemical qHTS; shares compounds with L3MBTL1 inh-1; also: nearly all actives have a fitted effect of over 70% in size
L3MBTL1 ctr = AlphaScreen signal inhibition, L3MBTL1 hit counter-screen; AlphaScreen counterscreen, signal inhibition; 500 tested, under 10 active; shares compounds with L3MBTL1 inh-1; Potency, µM (highest dose often 57.1 µM), for the others: top-dose activity change, negative = inhibition, actives largely listed as inhibitors; also: 0% is about no effect
TbPGK inh = validation of Trypanosoma brucei phosphoglycerate kinase inhibitors. TbPGK coupled GAPDH assay, Kinase-Glo luminescence. shares compounds with Pol kappa inh-1. 500 compounds, 79% hits. Potency, µM (doses to about 57.5 µM), inactives show at the highest dose activity change, negative = inhibition, hits mostly inhibitors; also: % is scaled to controls: 0 for no effect and ±100 for the full control effect; nearly all actives have a fitted effect of over 65% in size
POLI cherry-pick = Confirm cherry-picked inhibitors of human polymerase iota; shares compounds with Pol kappa inh-1; Pol iota primer extension, TAMRA/BHQ fluorescence; Potency, µM, most hits filed as inhibitors; 1,500 compounds, 77% hits; AID 720496
Pol kappa inh-2 = Pol kappa (human) inhibition, cherry-pick confirmation; Potency, µM, hits mostly inhibitors; shares compounds with Pol eta inh-1; 920 compounds, 76% hits; purified Pol-kappa, fluorescent strand-displacement substrate
Pol eta inh-2 = confirmation of human DNA polymerase eta inhibitors | shares compounds with Pol eta inh-1 | Pol eta primer extension, TAMRA/BHQ fluorescence, 10 min | Potency, µM, usual class: inhibitors | 2,600 compounds, 64% hits
Numbers without * were called inactive; ? = inconclusive; . = no result given; [ ] = remark or other dose. Rows were chosen to be rich in hits. Some 2.5% of all compounds tested hit in one or more screens of this group. Calls follow the shape of the dose curve; as a rule, active = well fitted curve in the direction sought with a large enough effect; inconclusive = small, poorly fitted or top-dose-only effect, or another doubt; inactive = no such curve, though single readings can be large; an effect the other way counts as inactive or inconclusive. Potency is read from the fitted curve at half-maximal effect.

SMILES	Pol beta inh	APEX1 inh	L3MBTL1 inh-1	Pol kappa inh-1	Pol eta inh-1	Pol iota inh	POLI cherry-pick	others
O=C1NC(=O)N(c2ccc(Cl)cc2)C(=O)/C1=C\c1ccc(Sc2nc3ccccc3[nH]2)o1	22µM*	?	?	20µM*	18µM*	?	38*	Pol kappa inh-2=15*;Pol eta inh-2=27*
Cc1ccc(C(=O)Nc2ccc(S(=O)(=O)N3CCC(c4nc5ccccc5s4)CC3)cc2)cc1	-16%	.	.	-18%	-5%	23%	.
Cc1ccc(/C=C2\C(=O)NC(=S)N(c3cccc(F)c3)C2=O)o1	-3%	-6%	?	32µM*	7.1µM*	?	34*	Pol eta inh-2=17*
[Cl-].[Cl-].[Hg+2]	.	.	.	-29%[60.1 µM]	.	.	.
NC(=O)OCCCc1ccccc1	.	.	.	0%	-5%	?	.
ClC(Cl)c1ccccc1	.	2%	.	.	.	.	.
O=c1ccc(=O)[nH][nH]1	.	3%	.	.	.	.	.
CCOc1ccc(N2C(=O)/C(=C/c3ccc(C)o3)C(=O)NC2=S)cc1	28µM*	-19%	22µM*	28µM*	4µM*	8.9µM*	.	L3MBTL1 inh-2=2.7*;L3MBTL1 ctr=7%;Pol eta inh-2=30*
O=C1NC(=S)N(C2CC2)C(=O)/C1=C/c1ccc2c(c1)CCN2CCCCl	20µM*	?	32µM*	40µM*	7.9µM*	22µM*	15*	L3MBTL1 inh-2=4.2*;L3MBTL1 ctr=-2%;Pol eta inh-2=19*
CN(C)c1c([N+](=O)[O-])cc(N2C(=O)C=CC2=O)cc1[N+](=O)[O-]	.	.	.	-37%	-17%	?	.
Oc1ccc(CC2CC3CCN2CC3)cc1O (configuration not stated)	17%	-1%	-2%	-15%	-3%	7%	.
Cc1cc(/C=C2\C(=O)NC(=O)N(Cc3ccccc3)C2=O)c(C)n1-c1ccc(Cl)c(C(=O)O)c1	3.5µM*	?	4.5µM*	18µM*	1.8µM*	8.9µM*	24*	L3MBTL1 inh-2=0.75*;L3MBTL1 ctr=-11%;TbPGK inh=6.5µM*;Pol kappa inh-2=24*;Pol eta inh-2=21*
O=C1NC(=O)N(c2ccccc2)C(=O)/C1=C/C=C/c1ccco1	?	?	.	40µM*	13µM*	?	.	Pol eta inh-2=38*
O=C(NCc1cccnc1)C1CCN(S(=O)(=O)c2cc([N+](=O)[O-])ccc2Cl)CC1	.	-21%	1%	-19%	-6%	57%	.
